Experimental data published in PubChem BioAssay (EPA / NIEHS).
Several values for one entry are separate records, joined by “and”; a condition that tells them apart may be missing. Equal entries are not always repeated. Records with an inconclusive call do not appear. More than one record can exist for a structure, and the calls need not agree. Activity calls are given as the source filed them. Rule for the calls, unless noted: active = hit-call score of the fitted dose curve at least 0.9, where 1 is the maximum; inactive = score below 0.9.

Tests used:
[1] = target: Estrogen-related receptor gamma (Homo sapiens) (UniProt P62508); assay: ATG_ERRg_TRANS: Attagene TRANS-FACTORIAL HepG2 Assay for human Estrogen-Related Receptor gamma (ERRg) (AID 2282977; active = hit-call score of the fitted dose curve at least 0.9, where 1 is the maximum;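 note: hits increase reporter signal over DMSO so potencies reflect activators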); conditions: HepG2 Attagene TRANS reporter, ERRg transactivation
Procedure, shortened: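 Exogenous NR-Gal4 chimera activity was assessed in HepG2 cells bearing transfected GAL4-UAS reporters. After 24 h dosing, total RNA underwent RT-PCR, fluorescent primer extension and HpaI digestion before capillary electrophoresis, with gain of signal scored against DMSO.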

[2] = target: Glucocorticoid receptor (Homo sapiens) (UniProt P04150); assay: ATG_GR_TRANS: Attagene TRANS-FACTORIAL HepG2 Assay for human Glucocorticoid Receptor (GR) (AID 2282978; active = hit-call score of the fitted dose curve at least 0.9, where 1 is the maximum;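 note: activators score as hits since higher reporter transcript over DMSO is fitted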); conditions: HepG2 Attagene TRANS GR reporter, mRNA transcription
Procedure, shortened: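 HepG2 cells transiently transfected with multiplexed reporter units in which chimeric NR-GAL4 proteins drive GAL4-UAS reporters; 24 h compound exposure. Reporter mRNA measured by RT-PCR, 6-FAM labelling, HpaI digestion and capillary electrophoresis; gain-of-signal fitted versus DMSO.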

[3] = target: Bile acid receptor (Homo sapiens) (UniProt Q96RI1); assay: ATG_FXR_TRANS: Attagene TRANS-FACTORIAL HepG2 Assay for Farnesoid X Receptor (FXR) (AID 2282979; active = hit-call score of the fitted dose curve at least 0.9, where 1 is the maximum;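 note: hits raise reporter mRNA above DMSO so AC50 marks FXR activation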); conditions: HepG2 Attagene TRANS FXR-GAL4 reporter transcription
Procedure, shortened: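 HepG2 cells were transiently transfected with GAL4-UAS reporters driven by chimeric NR-Gal4 proteins and dosed for 24 h. Reporter mRNA was quantified by RT-PCR, fluorescent labelling, HpaI digestion and capillary electrophoresis, with gain of signal scored versus DMSO.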

[4] = target: Hepatocyte nuclear factor 4-alpha (Homo sapiens) (UniProt P41235); assay: ATG_HNF4a_TRANS: Attagene TRANS-FACTORIAL HepG2 Assay for human Hepatocyte Nuclear Factor 4 alpha (HNF4a) (AID 2282982; active = hit-call score of the fitted dose curve at least 0.9, where 1 is the maximum); conditions: HepG2 HNF4a transactivation reporter, mRNA readout
Procedure, shortened: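 Multiplexed reporter assay: transfected HepG2, 24 h exposure, total RNA → oligo(dT) RT → PCR → 6-FAM extension → HpaI digest → CE fluorescence. DMSO = negative control.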

[5] = ATG_M_06_TRANS: Attagene TRANS-FACTORIAL HepG2 Assay for M06 Transcription Factor (Internal Marker) (AID 2282983; active = hit-call score of the fitted dose curve at least 0.9, where 1 is the maximum); conditions: HepG2 Attagene TRANS M06 internal marker reporter
Procedure, shortened: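 mRNA levels of a reporter transcript, quantified as FAM fluorescence on capillary electrophoresis, served as readout. HepG2 cells expressing exogenous GAL4-chimera reporter constructs were exposed for 24 h. Gain of signal over DMSO was evaluated.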

[6] = ATG_M_32_TRANS: Attagene TRANS-FACTORIAL HepG2 Assay for M32 Transcription Factor (Internal Marker) (AID 2282984; active = hit-call score of the fitted dose curve at least 0.9, where 1 is the maximum;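 note: transcript level of a background control reporter unit measured by RT-PCR and capillary electrophoresis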); conditions: HepG2 Attagene TRANS M32 internal marker reporter
Procedure, shortened: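 Cell-based TRANS-format assay in HepG2: exogenous chimeric GAL4 reporter units transiently expressed, compounds applied 24 h. Reporter mRNA detected by RT-PCR plus capillary electrophoresis; this readout is an internal background marker.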

[7] = target: Nuclear receptor subfamily 4 group A member 2 (Homo sapiens) (UniProt P43354); assay: ATG_NURR1_TRANS: Attagene TRANS-FACTORIAL HepG2 Assay for human Nuclear Receptor Related Protein 1 (NURR1) (AID 2282985; active = hit-call score of the fitted dose curve at least 0.9, where 1 is the maximum); conditions: HepG2 Attagene TRANS reporter, mRNA readout
Procedure, shortened: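 Measures transcriptional activation by an exogenous NR-Gal4 chimera in transfected HepG2 liver cells. After 24 h, reporter RNA is reverse-transcribed, amplified and resolved by capillary electrophoresis; DMSO defines baseline.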

[8] = target: Transcriptional activator Myb (Homo sapiens) (UniProt P10242); assay: ATG_Myb_CIS: Attagene CIS-FACTORIAL HepG2 Assay for human Myeloblastosis (Myb) Proto-Oncogene Transcription Factor (AID 2282986); conditions: HepG2 Attagene CIS-FACTORIAL Myb reporter transcription; actives raise or lower the signal
Procedure, shortened: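 HepG2 cells were transiently transfected with cis-regulated multiple reporter transcription units reflecting endogenous Myb activity, then exposed to compound for 24 hours. Reporter mRNA was measured by RT-PCR with capillary electrophoresis; bidirectional fitting versus DMSO baseline.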

[9] = target: Nuclear respiratory factor 1 (Homo sapiens) (UniProt Q16656); assay: ATG_NRF1_CIS: Attagene CIS-FACTORIAL HepG2 Assay for human Nuclear Respiratory Factor 1 (NRF1) Orphan Gene (AID 2282987); conditions: HepG2 NRF1 cis-element reporter, Attagene multiplex; actives raise or lower the signal
Procedure, shortened: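 HepG2 cells transiently transfected with multiple reporter transcription units under cis-regulatory promoter control, so endogenous transcription-factor activity is read. After 24 h compound exposure, reporter mRNA quantified by RT-PCR, fluorescent labelling, HpaI digestion and capillary electrophoresis; bidirectional fitting versus DMSO.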

[10] = target: Myc proto-oncogene protein (Homo sapiens) (UniProt P01106); assay: ATG_Myc_CIS: Attagene CIS-FACTORIAL HepG2 Assay for human Myelocytomatosis (Myc) Proto-Oncogene Transcription Factor (AID 2282990); conditions: HepG2, Attagene cis-reporter transcription factor activity; actives raise or lower the signal
Procedure, shortened: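 After 24 h chemical treatment of HepG2 cells carrying multiplexed cis-regulated reporter constructs, reporter transcripts quantified by RT-PCR and capillary electrophoresis of fluorescent fragments. Gain or loss fitted against DMSO baseline.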

[11] = ATG_NF_kB_CIS: Attagene CIS-FACTORIAL HepG2 Assay for human Nuclear Factor Kappa B (NF-kB) (AID 2282991); conditions: HepG2 Attagene cis-factorial NF-kB reporter mRNA; actives raise or lower the signal
Procedure, shortened: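 HepG2 cells transiently transfected with multiplexed cis-element reporter units measuring endogenous transcription factor activity; reporter mRNA read 24 h after dosing by RT-PCR, fluorescent labelling, HpaI digestion and capillary electrophoresis. Bidirectional fit against DMSO baseline.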

[12] = ATG_NRF2_ARE_CIS: Attagene CIS-FACTORIAL HepG2 Assay for human Nuclear Factor Erythroid 2 Related Factor 2 (NFR2) response to Antioxidant Response Elements (ARE) (AID 2282992); conditions: HepG2 Attagene ARE/NRF2 reporter, transcription factor activity; actives raise or lower the signal
Procedure, shortened: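 Endogenous transcription factor activity read out as reporter transcript levels (RT-PCR plus capillary electrophoresis, fluorescence) in transiently transfected HepG2 cells. Measured at 24 h after dosing; gain or loss of signal fitted versus DMSO.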

[13] = ATG_Oct_MLP_CIS: Attagene CIS-FACTORIAL HepG2 Assay for human Octamer-Binding Transcription Factor (Oct) (AID 2282993); conditions: HepG2 Attagene cis-factorial Oct reporter, mRNA; actives raise or lower the signal
Procedure, shortened: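 Cells of the HepG2 line express promoter-controlled reporter sequences whose mRNA levels, after 24 h treatment, are measured by RT-PCR and capillary electrophoresis. Increases and decreases are scored relative to DMSO.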

[14] = BSK_3C_TissueFactor: BioMAP Diversity Plus: 3C Assay for Tissue Factor Biomarker Activity (AID 2282997); conditions: BioMAP 3C HUVEC, tissue factor biomarker readout; actives raise or lower the signal
Procedure, shortened: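 Tissue Factor measured by ELISA, 24 h after treatment of primary HUVEC in the BioMAP 3C setting.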

[15] = BSK_3C_uPAR: BioMAP Diversity Plus: 3C Assay for Urokinase-type plasminogen activator receptor (uPAR) Biomarker Activity (AID 2282998); conditions: BioMAP 3C HUVEC, uPAR biomarker ELISA; actives raise or lower the signal
Procedure, shortened: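 Endothelial primary cells of human umbilical vein origin received test chemical; 24 h later uPAR was assayed by ELISA. Fitting was bidirectional, DMSO as negative control.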

[16] = BSK_3C_VCAM1: BioMAP Diversity Plus: 3C Assay for Vascular cell adhesion molecule 1 (VCAM1) Biomarker Activity (AID 2282999); conditions: BioMAP 3C HUVEC, VCAM1 ELISA, cytokine-stimulated; actives raise or lower the signal
Procedure, shortened: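 Activity fitted in both directions relative to DMSO, with ELISA measurement of the surface marker on primary HUVEC (3C) at 24 h post-treatment; parallel SRB staining (0.1% SRB, TCA-fixed, 560 nm) flagged overt cytotoxicity.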

[17] = BSK_4H_Eotaxin3: BioMAP Diversity Plus: 4H Assay for Eotaxin 3 Biomarker Activity (AID 2283000); conditions: primary human endothelial cells (HUVEC); actives raise or lower the signal
Procedure, shortened: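 Eotaxin-3 (CCL26) levels were measured by ELISA in HUVEC primary cultures 24 h post-dosing. Gain or loss of signal was fitted in both directions, with DMSO serving as baseline and negative control.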

[18] = ATG_NFI_CIS: Attagene CIS-FACTORIAL HepG2 Assay for human Nuclear Factor I (NFI) (AID 2282989); conditions: HepG2 cis-regulatory reporter, NFI response element transcription; actives raise or lower the signal
Procedure, shortened: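 After transient transfection of HepG2 with cis-promoter reporter constructs and 24 h dosing, RNA is reverse-transcribed, amplified, 6-FAM end-labelled and HpaI-digested before capillary analysis. Bidirectional curve fitting against DMSO.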

[19] = target: Cellular tumor antigen p53 (Homo sapiens) (UniProt P04637); assay: ATG_p53_CIS: Attagene CIS-FACTORIAL HepG2 Assay for human p53 Transcription Factor (AID 2282994); conditions: HepG2 p53 cis-element reporter, Attagene mRNA; actives raise or lower the signal
Procedure, shortened: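 Endogenous p53 activity read in transiently transfected HepG2 from a cis-element-driven reporter transcript after 24 h exposure. RNA reverse-transcribed, PCR-amplified, fluorescently labelled and sized by capillary electrophoresis; gain or loss fitted against DMSO baseline.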

Measured: AC50

Chain of Glucocorticoid receptor (Homo sapiens) (P04150 whole entry, looked up, the tested form may be a part): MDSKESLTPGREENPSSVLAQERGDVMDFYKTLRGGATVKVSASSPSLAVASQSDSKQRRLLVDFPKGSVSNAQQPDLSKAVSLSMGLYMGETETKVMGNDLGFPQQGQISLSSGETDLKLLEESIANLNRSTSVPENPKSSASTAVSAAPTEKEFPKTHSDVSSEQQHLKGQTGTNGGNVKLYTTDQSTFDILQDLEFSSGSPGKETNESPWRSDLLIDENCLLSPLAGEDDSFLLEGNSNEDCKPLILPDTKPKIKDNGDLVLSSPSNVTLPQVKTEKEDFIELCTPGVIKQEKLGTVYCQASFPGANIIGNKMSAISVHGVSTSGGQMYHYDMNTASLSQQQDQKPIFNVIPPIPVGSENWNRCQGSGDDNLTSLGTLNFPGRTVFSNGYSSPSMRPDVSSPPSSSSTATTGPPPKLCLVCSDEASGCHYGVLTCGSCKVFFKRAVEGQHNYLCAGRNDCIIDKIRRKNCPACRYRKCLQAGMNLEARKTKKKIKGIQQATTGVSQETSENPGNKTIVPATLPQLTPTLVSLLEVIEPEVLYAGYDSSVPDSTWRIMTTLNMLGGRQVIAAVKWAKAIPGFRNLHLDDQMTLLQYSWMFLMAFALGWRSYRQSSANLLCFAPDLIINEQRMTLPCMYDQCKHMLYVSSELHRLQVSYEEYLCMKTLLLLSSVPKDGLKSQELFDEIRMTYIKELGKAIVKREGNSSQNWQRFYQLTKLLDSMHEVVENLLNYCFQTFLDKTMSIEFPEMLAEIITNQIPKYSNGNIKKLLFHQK
Chain of Nuclear receptor subfamily 4 group A member 2 (Homo sapiens) (P43354 whole entry, looked up, the tested form may be a part): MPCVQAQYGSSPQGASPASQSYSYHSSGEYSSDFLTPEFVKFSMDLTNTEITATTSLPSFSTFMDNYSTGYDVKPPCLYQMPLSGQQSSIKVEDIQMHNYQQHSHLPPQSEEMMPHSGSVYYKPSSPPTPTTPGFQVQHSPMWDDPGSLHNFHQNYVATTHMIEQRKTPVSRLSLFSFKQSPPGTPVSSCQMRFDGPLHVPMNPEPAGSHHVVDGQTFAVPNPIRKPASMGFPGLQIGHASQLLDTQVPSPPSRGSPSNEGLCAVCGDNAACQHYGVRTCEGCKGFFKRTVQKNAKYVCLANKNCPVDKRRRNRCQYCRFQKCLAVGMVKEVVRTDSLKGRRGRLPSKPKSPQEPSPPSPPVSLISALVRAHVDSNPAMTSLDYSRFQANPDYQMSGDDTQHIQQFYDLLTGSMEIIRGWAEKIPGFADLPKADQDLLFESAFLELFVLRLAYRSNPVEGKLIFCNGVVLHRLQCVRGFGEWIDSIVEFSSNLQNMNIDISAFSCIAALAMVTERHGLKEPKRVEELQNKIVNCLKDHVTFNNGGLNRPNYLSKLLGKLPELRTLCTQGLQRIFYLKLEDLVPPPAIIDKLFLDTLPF
Chain of Myc proto-oncogene protein (Homo sapiens) (P01106 whole entry, looked up, the tested form may be a part): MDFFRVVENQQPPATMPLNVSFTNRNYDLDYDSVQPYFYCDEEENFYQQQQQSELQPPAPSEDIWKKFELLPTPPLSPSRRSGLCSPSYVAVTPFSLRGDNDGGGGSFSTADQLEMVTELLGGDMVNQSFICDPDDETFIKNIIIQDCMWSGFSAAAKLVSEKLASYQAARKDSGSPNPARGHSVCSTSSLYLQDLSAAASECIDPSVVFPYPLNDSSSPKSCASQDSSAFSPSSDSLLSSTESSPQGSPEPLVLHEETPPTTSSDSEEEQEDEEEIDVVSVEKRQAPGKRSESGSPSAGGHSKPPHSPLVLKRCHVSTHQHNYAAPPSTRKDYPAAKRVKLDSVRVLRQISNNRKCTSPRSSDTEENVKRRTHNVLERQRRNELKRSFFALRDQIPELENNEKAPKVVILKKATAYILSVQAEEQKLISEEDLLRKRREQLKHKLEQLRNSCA
Chain of Cellular tumor antigen p53 (Homo sapiens) (P04637 whole entry, looked up): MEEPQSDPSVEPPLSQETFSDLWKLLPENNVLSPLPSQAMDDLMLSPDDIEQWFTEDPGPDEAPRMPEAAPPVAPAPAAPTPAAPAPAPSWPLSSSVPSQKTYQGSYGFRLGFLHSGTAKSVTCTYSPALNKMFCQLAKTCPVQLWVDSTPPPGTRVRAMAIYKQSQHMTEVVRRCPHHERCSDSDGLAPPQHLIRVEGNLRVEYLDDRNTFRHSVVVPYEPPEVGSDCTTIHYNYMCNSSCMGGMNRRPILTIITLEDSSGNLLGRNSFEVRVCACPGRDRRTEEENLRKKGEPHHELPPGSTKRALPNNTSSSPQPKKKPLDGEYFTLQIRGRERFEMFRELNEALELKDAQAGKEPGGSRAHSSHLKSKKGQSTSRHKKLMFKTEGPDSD
Chain of Bile acid receptor (Homo sapiens) (Q96RI1 whole entry, looked up, the tested form may be a part): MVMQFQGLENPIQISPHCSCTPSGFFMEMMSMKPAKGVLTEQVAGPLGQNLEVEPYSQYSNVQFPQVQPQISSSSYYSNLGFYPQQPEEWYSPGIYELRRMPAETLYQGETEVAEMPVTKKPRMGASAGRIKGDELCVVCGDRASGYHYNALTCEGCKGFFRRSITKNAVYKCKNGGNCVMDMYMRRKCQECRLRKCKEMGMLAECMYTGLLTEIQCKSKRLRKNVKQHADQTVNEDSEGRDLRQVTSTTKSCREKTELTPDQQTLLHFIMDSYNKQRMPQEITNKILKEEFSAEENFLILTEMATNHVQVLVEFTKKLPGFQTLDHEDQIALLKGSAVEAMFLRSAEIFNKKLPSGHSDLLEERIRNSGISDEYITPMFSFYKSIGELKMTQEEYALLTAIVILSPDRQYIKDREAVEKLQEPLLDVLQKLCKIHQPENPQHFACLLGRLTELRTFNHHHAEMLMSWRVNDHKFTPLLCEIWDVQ
Chain of Estrogen-related receptor gamma (Homo sapiens) (P62508 whole entry, looked up, the tested form may be a part): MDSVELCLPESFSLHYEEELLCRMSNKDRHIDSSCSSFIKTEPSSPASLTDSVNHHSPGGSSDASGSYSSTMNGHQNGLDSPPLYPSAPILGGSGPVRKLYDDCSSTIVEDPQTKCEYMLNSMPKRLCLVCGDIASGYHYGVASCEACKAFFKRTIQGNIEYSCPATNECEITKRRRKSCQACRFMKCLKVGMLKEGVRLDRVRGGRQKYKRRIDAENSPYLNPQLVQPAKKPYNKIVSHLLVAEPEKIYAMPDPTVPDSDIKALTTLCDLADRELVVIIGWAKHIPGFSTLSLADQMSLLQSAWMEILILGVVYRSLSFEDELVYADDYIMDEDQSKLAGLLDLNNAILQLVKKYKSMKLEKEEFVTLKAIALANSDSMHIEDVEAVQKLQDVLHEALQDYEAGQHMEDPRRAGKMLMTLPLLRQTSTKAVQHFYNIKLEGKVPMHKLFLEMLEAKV
Chain of Nuclear respiratory factor 1 (Homo sapiens) (Q16656 whole entry, looked up): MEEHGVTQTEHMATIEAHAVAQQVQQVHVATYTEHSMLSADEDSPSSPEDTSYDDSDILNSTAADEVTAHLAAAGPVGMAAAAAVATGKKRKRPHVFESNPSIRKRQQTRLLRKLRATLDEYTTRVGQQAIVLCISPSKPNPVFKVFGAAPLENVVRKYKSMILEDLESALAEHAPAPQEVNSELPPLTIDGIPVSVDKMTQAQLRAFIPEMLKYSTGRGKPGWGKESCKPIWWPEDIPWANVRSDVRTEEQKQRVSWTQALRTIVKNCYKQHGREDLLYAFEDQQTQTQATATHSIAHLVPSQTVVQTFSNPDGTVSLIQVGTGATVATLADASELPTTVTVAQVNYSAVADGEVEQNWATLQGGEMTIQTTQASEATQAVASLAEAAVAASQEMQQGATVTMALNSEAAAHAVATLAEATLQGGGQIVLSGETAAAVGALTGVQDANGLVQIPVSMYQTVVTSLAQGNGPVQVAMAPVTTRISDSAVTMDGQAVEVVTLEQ
Chain of Transcriptional activator Myb (Homo sapiens) (P10242 whole entry, looked up): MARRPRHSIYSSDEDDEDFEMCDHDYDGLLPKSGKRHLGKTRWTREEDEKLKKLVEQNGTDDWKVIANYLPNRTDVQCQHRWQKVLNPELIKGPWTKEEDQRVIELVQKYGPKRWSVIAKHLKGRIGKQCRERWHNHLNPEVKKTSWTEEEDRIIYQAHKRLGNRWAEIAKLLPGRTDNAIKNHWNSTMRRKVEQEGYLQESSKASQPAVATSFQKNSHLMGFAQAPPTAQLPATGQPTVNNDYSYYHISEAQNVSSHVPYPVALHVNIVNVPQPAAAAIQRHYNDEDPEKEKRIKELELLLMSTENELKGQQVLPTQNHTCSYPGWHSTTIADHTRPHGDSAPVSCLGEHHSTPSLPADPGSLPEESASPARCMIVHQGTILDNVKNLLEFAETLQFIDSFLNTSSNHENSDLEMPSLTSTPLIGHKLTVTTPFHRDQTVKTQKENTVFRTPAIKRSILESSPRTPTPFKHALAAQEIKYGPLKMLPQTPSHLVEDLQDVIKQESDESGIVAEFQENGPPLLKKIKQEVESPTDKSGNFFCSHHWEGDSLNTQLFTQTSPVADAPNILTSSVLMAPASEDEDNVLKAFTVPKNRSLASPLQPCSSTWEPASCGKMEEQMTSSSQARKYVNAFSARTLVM
Chain of Hepatocyte nuclear factor 4-alpha (Homo sapiens) (P41235 whole entry, looked up): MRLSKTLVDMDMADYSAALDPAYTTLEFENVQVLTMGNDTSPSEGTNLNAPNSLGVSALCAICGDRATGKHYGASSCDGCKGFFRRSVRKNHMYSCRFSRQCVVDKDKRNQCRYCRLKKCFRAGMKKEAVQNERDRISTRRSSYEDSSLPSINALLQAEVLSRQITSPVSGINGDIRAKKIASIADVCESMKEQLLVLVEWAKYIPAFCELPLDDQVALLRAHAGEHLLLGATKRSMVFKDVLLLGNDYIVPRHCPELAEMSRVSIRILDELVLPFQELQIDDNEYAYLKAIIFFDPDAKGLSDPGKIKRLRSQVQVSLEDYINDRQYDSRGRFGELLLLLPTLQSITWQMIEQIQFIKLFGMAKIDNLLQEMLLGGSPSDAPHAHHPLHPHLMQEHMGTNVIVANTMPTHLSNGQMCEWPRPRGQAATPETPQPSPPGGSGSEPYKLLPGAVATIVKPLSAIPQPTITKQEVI

CCC(=C(c1ccc(O)cc1)c1ccc(OCCN(C)C)cc1)c1ccccc1
inactive: [1] | [2] | [3] | [4] | [5] | [6] | [7] | [8] | [9] | [10] | [11] | [12] | [13]
active: [8] 11.3 µM | [10] 13.1 µM | [12] 5.93 µM and 1.95 µM and 1.77 µM | [13] 7.1 µM and 11.1 µM | [14] 11 µM | [15] 7.66 µM | [16] 11.9 µM | [17] 7.42 µM

NCC(F)(F)C(F)(F)C(F)(F)C(F)(F)C(F)(F)C(F)(F)C(F)(F)F
not listed: [1] | [6] | [7]
inactive: all other assays above

FC(F)(I)C(F)(F)C(F)(F)C(F)(F)C(F)(F)C(F)(F)I
inactive: [1] | [8] | [9] | [10] | [11] | [13] | [19]
active: [7] 20.8 µM | [12] 11.1 µM

CC[C@H](c1ccc(O)cc1)[C@@H](CC)c1ccc(O)cc1
inactive: [2] | [3] | [4] | [5] | [6] | [8] | [9] | [18] | [10] | [11] | [13] | [19]
active: [12] 6.58 µM [middle of 4 runs] | [19] 17.5 µM | [14] 32.5 µM | [15] 21.7 µM | [16] 34.2 µM | [17] 27.6 µM

Oc1cccc(O)c1
active: [8] 2.59 µM
not listed: [3] | [4] | [7]
inactive: all other assays above

COc1cc(CCC(=O)CC(=O)CCc2ccc(O)c(OC)c2)ccc1O
inactive: [1] | [3] | [4] | [9] | [10] | [11]
active: [8] 67.6 µM | [12] 24.8 µM | [13] 68.8 µM | [19] 100 µM

Cc1cc(CCN2CCN(c3nsc4ccccc34)CC2)cc2c1NC(=O)CC2(C)C
active: [12] 4.32 µM | [13] 8.81 µM | [14] 26.9 µM | [15] 26.6 µM | [16] 33.2 µM | [17] 33.6 µM
not listed: [6] | [7] | [18]
inactive: all other assays above
